For 40 compounds, Potency and cytotoxicity results are on record in PubChem BioAssay (Tox21).

Records with an inconclusive call do not appear. Entries that show only a call come without a potency. The source made the active and inactive calls. Calls follow the shape of the dose curve; as a rule, active = well fitted activation curve with a large enough effect in the repeat runs; inconclusive = weak or mixed curves; inactive = flat fitted curve, though single readings scatter.
Potency is read from the fitted curve at half-maximal effect.

This experiment in a line: A CellTox Green Cytotoxicity Assay to monitor cytotoxicity in HepG2 cells - 24 hour (AID 1224878). Also: nearly all actives have a fitted effect of over 45% in size. The conditions noted are these: CellTox Green fluorescence; series mostly up to 76.8 µM. From the text:
National Center for Advancing Translational Sciences [NCATS]
NIH Chemical Genomics Center [NCGC]
U.S. Environmental Protection Agency [EPA]
National Institutes of Environmental Health Sciences [NIEHS]
National Toxicology Program [NTP]
Cell-based models are critical for drug discovery. Determining the natural cytotoxic effects resulting from test compounds is an essential research activity. A CellTox Green Cytotoxicity Assay to monitor cytotoxicity in real time of continues cell culture during 40 hours of the compound treatment was used to screen Tox21 10K library compounds in HepG2 cells. CellTox Green Cytotoxicity Assay is a nonlytic, homogeneous, biofluorescent method to measure cytotoxicity in cell culture after experimental manipulation. The assay system uses a proprietary asymmetric cyanine dye that is excluded from viable cells but preferentially stains the dead cell's DNA. […] Viable cells produce no appreciable increases in fluorescence. Therefore, the fluorescence signal produced by the binding interaction with dead cell DNA is proportional to cytotoxicity.
The mixture of HepG2 cell suspension and reagents were dispensed at 600cells/6 ul/well in 1536-well tissue culture treated black solid bottom plates using a Multidrop dispenser. After the assay plates were incubated at a 37 C/5% CO2 incubator for 5 hours, 23 nL of compounds dissolved in DMSO, positive and negative controls was transferred to the assay plate by a pintool work station. The plates were incubated at 37 C for 40 hours. The fluorescence intensity were measured at 0h, 8h, 16h, 24h, 32h and 40h time points using ViewLux plate reader during compound treatment.
`SCCOCCOCCS`: the Potency entry was “inactive”.

For the compound `Cc1ccccc1CCO`, the Potency result was “inactive”. For `CCC1=C(C)CN(C(=O)NCCc2ccc(S(=O)(=O)NC(=O)NC3CCC(C)CC3)cc2)C1=O` (stereo not given), the Potency result was “inactive”. In the case of `Nc1ccc(C(=O)Oc2ccccc2)c(O)c1`, the Potency result is “inactive”.

As to `Nc1nc(Cl)nc2c1ncn2[C@H]1C[C@H](O)[C@@H](CO)O1`, the Potency result was “inactive”. Regarding `S=c1[nH][nH]c(=S)s1`, the Potency entry is “inactive”. Same read-out and setting: as for `O=Cc1ccc([N+](=O)[O-])cc1`, the entry is “inactive”. Turning to `C[C@H](CN1CCCC1)C(=O)c1ccc(C(F)(F)F)cc1`, the Potency was 21.3 µM (active). Take `CCC[Si](OC)(OC)OC`: the Potency result was “inactive”. As to `CCc1cnc(C(=O)O)c(C(=O)O)c1`, the Potency entry is “inactive”.

With `N#Cc1ccc(CC(=O)c2cccc(C(F)(F)F)c2)cc1`, the Potency entry is “inactive”. As to `COC(=O)/C=C/C(C)=C\C=C\C(C)=C\C=C\C=C(C)\C=C\C=C(C)\C=C\C(=O)O`, the Potency result was “inactive”. On to `CCCCCCCCCC(C)C=O` (stereo not given), for which the Potency was 24.5 µM (active). `CC(C)CC(C)(C)C`: the Potency result is “inactive”.

Take `CCCCCCCCC(=O)OCC(C)OC(=O)CCCCCCCC` (stereo not given): the Potency entry is “inactive”. Consider `CC(COc1ccccc1)NC(C)C(O)c1ccc(O)cc1` (stereo not given), for which the Potency result was “inactive”.

With `C=C[Si](OCC)(OCC)OCC`, the Potency entry is “inactive”. Turning to `COc1ccc(/C(C)=C/C(=O)O)c(OC)c1`, the Potency entry is “inactive”. As for `CC(C)Cc1nccs1`, the Potency result is “inactive”. On to `Nc1ccc(F)cc1F`, for which the Potency result was “inactive”. Turning to `C/C(=C(\CCO)SS/C(CCO)=C(\C)N(C=O)Cc1cnc(C)nc1N)N(C=O)Cc1cnc(C)nc1N`, the Potency result is “inactive”. For `CCCCCCCCCCCCCCCCC(=O)O`, the Potency result was “inactive”. Regarding `COC(=O)C(C)(C)C`, the Potency entry was “inactive”. For the compound `O=C(O)c1ccc2cc(O)ccc2c1`, the Potency entry is “inactive”. Regarding `CCCCOc1ccc(N)cc1`, the Potency result is “inactive”. In the case of `CC(C)(C)c1cc(C=O)cc(C(C)(C)C)c1O`, the Potency entry is “inactive”. On to `Cc1c(Nc2ncccc2C(=O)O)cccc1C(F)(F)F`, for which the Potency entry was “inactive”.

With `Cc1c(Cl)cccc1Nc1ccccc1C(=O)O`, the Potency entry is “inactive”. As to `O=C(Cl)c1cc(Cl)cc(Cl)c1`, the Potency result is “inactive”. For the compound `CC1(C)[C@@H]2CC[C@]3(C2)[C@@H]1C(=O)CCC3(C)C`, the Potency entry was “inactive”. As for `O=C(O)c1ccccc1[N+](=O)[O-]`, the Potency entry was “inactive”. Regarding `CCC(C(=O)O)c1ccc(N2Cc3ccccc3C2=O)cc1` (stereo not given), the Potency result is “inactive”. Still for that read-out and setting: as for `O=C(O)c1cc(C(=O)O)cc([N+](=O)[O-])c1`, the entry is “inactive”; as for `OCC(O)c1ccccc1` (stereo not given), “inactive”.

For the compound `CC1=CC(=C(c2ccc(N)cc2)c2ccc(N)cc2)C=CC1=N`, the cytotoxicity is 0.887% [at 6.97 µM] (inactive). As for `O=C1c2ccccc2C(=O)C1c1ccc2cc(S(=O)(=O)O)cc(S(=O)(=O)O)c2n1`, the Potency entry was “inactive”. `CC(Cc1ccccc1)(NC(=O)CN)c1ccccc1` (stereo not given): the Potency entry is “inactive”. Still for that read-out and setting: as for `Oc1ccc(Oc2ccccc2)cc1`, the figure is 36.9 µM (active). For the compound `CC(C)CCCCCCCOC(=O)c1ccc(C(=O)OCCCCCCCC(C)C)c(C(=O)OCCCCCCCC(C)C)c1`, the Potency entry is “inactive”. As to `C/C(=C\C(C)CC(C)CC(C)C)C1CC(=O)OC1=O` (stereo not given), the Potency entry is “inactive”.
